This is part of a sample that, as a whole, favours compounds with a hit. Of some 79,000 tested, about 15% had one in any assay. A number with no mark means an inactive call. Calls of active or inactive are those of the source. No stated cut-off is given here; in the data, active means growth inhibition above about 70%; inactive means the rest.
Key:
[1] = NCI Yeast Anticancer Drug Screen. Data for the rad50 strain (AID 155);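 further: 0% = growth of vehicle-only cultures of the same strain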; details: S. cerevisiae rad50 strain growth inhibition; at 50.0 µM; stronger effect = higher value
Method in brief: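 Vehicle-treated cultures provide the reference for the growth inhibition reported for compound-exposed, repair-deficient yeast.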

[2] = NCI Yeast Anticancer Drug Screen. Data for the mec2-1 strain (AID 157); details: S. cerevisiae mec2-1 strain, at 50.0 µM, stronger effect = higher value
Method in brief: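 Yeast mec2-1 mutant treated with compound. Readout: growth inhibition vs vehicle controls.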

[3] = NCI Yeast Anticancer Drug Screen. Data for the sgs1 mgt1 strain (AID 161);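 further: 0% = growth of cultures given vehicle only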; details: S. cerevisiae sgs1 mgt1 strain, at 50.0 µM, stronger effect = higher value
Method in brief: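 Mutant yeast exposed to compound; growth scored against vehicle-only wells.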

[4] = NCI Yeast Anticancer Drug Screen. Data for the cln2 rad14 strain (AID 165);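 further: 0% = growth equal to vehicle treated cultures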; details: S. cerevisiae cln2 rad14 strain, at 50.0 µM, stronger effect = higher value
Method in brief: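 cln2 rad14 yeast strain; compound exposure; growth inhibition read vs vehicle controls.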

[5] = NCI Yeast Anticancer Drug Screen. Data for the bub3 strain (AID 167); details: S. cerevisiae bub3 mutant strain, at 50.0 µM, stronger effect = higher value
Method in brief: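 Mutant yeast screening strain plus compound; vehicle-treated cultures serve as the 0% inhibition reference.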

[6] = NCI Yeast Anticancer Drug Screen. Data for the mlh1 rad18 strain (AID 175); details: S. cerevisiae mlh1 rad18 strain growth inhibition; at 50.0 µM; stronger effect = higher value
Method in brief: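 Yeast w/ defined DNA-repair lesions; compound exposure; growth vs vehicle controls → % inhibition.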

| SMILES | growth inhibition [1] | growth inhibition [2] | growth inhibition [3] | growth inhibition [4] | growth inhibition [5] | growth inhibition [6] |
| --- | --- | --- | --- | --- | --- | --- |
| CC12NN=NC1C(=O)NC2=O (stereo not drawn) | 0.85% | -0.75% | 20.6% | 12% | -3.1% | -5.05% |
| CC(=O)OCC1OC(OC(C)=O)C(NC(=O)CN(Cc2ccccc2)S(C)(=O)=O)C(OC(C)=O)C1OC(C)=O (stereo not drawn) | -8.6% | 13.9% | -16.1% | -1.65% | 0.35% | -4.05% |
| CC(Br)C1=CC(c2ccccc2)(c2ccccc2)c2ccccc21 (stereo not drawn) | 97% (active) | 98% (active) | 97.9% (active) | 96.8% (active) | 97.3% (active) | 96.7% (active) |
| CCCCNCCCNCCCC | 4.95% | -3.4% | 0.65% | -0.7% | 25.5% | 2.6% |
| Nc1cc(Cl)c(F)cc1Cl | -13.3% | 0.25% | -3.6% | -28.8% | 1.15% | -14.2% |
| CCOCC1c2ccccc2CCN1Cc1c[nH]c2ccccc12 (stereo not drawn) | 9.65% | -21.2% | -2.85% | -5.15% | 0.6% | -4.55% |
| CC(=O)c1c(C)c([N+](=O)[O-])c(C)c([N+](=O)[O-])c1C | 2.1% | 11.9% | -8.9% | -94.8% | 23.4% | 7.3% |
| CCOC(=O)/C(O)=C(\C#N)c1cc(C)ccc1C | -7.5% | -14.6% | -2.7% | 0.45% | -0.45% | 10.8% |
| CC(C)(C)n1c(=O)n(C(=O)C(Cl)(Cl)Cl)n(C(=O)C(Cl)(Cl)Cl)c1=O | -13.8% | -16.6% | -14.6% | 19.1% | -10.3% | -4.45% |
| Cn1cnc2c(Cl)ncnc21 | 12.9% | 34.5% | -20.9% | -18.4% | -0.55% | 5.65% |
| CCOC(=O)C1SC(=Nc2ccc(Cl)c(Cl)c2)N=C1C (stereo not drawn) | -29.9% | -2.8% | -6.4% | 5.9% | -11.7% | -10.1% |
| COC12NC(=O)NC(=O)C1(c1ccccc1)CC(C)O2 (stereo not drawn) | -2.7% | -2.15% | 6.8% | -7.7% | -24.1% | -6.6% |
| CC(C)(C)OC(=O)NC1CCCCC1NC(=O)C(=O)NC1CCCCC1NC(=O)OC(C)(C)C (stereo not drawn) | -17.1% | -18.7% | -14.8% | 4.2% | -10.8% | -30.3% |
| Cc1ccc(C)[nH]1 | -2.85% | 7.35% | -8.45% | 53.2% | -4.4% | 18.1% |
| COC(=O)C(Br)C(Br)c1ccc(OC)c(OC)c1 (stereo not drawn) | -5.15% | -9.8% | 13.3% | -30.6% | 22.9% | 16.2% |
| CCc1cccc(CC)c1NC(=S)NC(=O)c1ccc(Br)cc1 | -5.3% | -1.25% | -7.9% | 8.3% | -9.5% | -9.75% |
| CC1=C(CCC#N)C(=O)C(CCC#N)C(C)(C)C1 (stereo not drawn) | 0.15% | -8.65% | -16.6% | -29.6% | -2.75% | -7.9% |
| CC(O)CN1CCCC1 (stereo not drawn) | 5.75% | -21.9% | -4% | 6.2% | 0.6% | 9.35% |
| C=C(CCl)CCl | 42.4% | 12.2% | 39.1% | 12.5% | 46.3% | 36.5% |

| SMILES | growth inhibition [1] | growth inhibition [2] | growth inhibition [3] | growth inhibition [4] | growth inhibition [5] | growth inhibition [6] |
| --- | --- | --- | --- | --- | --- | --- |
| O=S(=O)(O)C(O)Cc1cccc2ccccc12 (stereo not drawn) | 2.2% | -8.25% | 1.3% | -40.2% | -17.8% | -0.3% |
| O=C1NC(=S)NC(=O)C1=Cc1ccccc1OCc1ccccc1 | -19.4% | -16.1% | -0.55% | -50.6% | 1.6% | -16.6% |
| O=CNc1ccc(Br)cc1 | -8.3% | -0.9% | 11.4% | 0.7% | -1.15% | 9.95% |
| CCCCCCCC#CC1(CCCC)Sc2ccccc2N1C (stereo not drawn) | 15.3% | 6.15% | 0.75% | 8.05% | 6.35% | 19.8% |
| CNC(=O)OCC1=CC(=O)C=C(OC)C1=O | 7.3% | -14.9% | 18.4% | 14.4% | 2.45% | 9% |
| COC1CC(OC(=O)c2ccccc2)C(OC(=O)c2ccccc2)C(CBr)O1 (stereo not drawn) | 85.3% (active) | 90.2% (active) | 88.6% (active) | 91% (active) | 80.1% (active) | 89.1% (active) |
| CN(c1ccccc1)c1cc2c(cc1[N+](=O)[O-])no[n+]2[O-] | 97.8% (active) | 98.7% (active) | 98.3% (active) | 98% (active) | 98.2% (active) | 98.8% (active) |
| O/N=C(\C(=N/O)Nc1ccc(-c2ccc(NC(=N/O)/C(=N\O)c3ccccc3)cc2)cc1)c1ccccc1 | 7.35% | -43.4% | -8.5% | 1.45% | -14.4% | 1.1% |
| O=C(/C=C/c1ccc(OCCCOc2ccc(/C=C/C(=O)c3ccccc3)cc2)cc1)c1ccccc1 | 14.3% | -18.1% | -4.25% | -57% | -37.9% | -10.5% |
| CC(=O)NNC(=S)N/C=C(/C(=O)c1ccccc1)c1ccccc1 | -22.7% | -9.45% | -16.7% | 3.75% | -16.4% | -6.9% |
| COc1ccc(/C=C/c2nc(=S)[nH][nH]2)cc1OC | -18.1% | -21.5% | 12.7% | 12.3% | 25.1% | -3.1% |
| COc1ccc(C2=C(c3ccccc3)C(=O)C(c3ccccc3)=C2c2ccccc2)cc1 | -12.9% | -12.9% | -8.7% | 13.2% | -1.7% | -6.05% |
| CCOC(=O)CCCCN(CC)CCCCC(=O)OCC | 2.65% | -1.5% | 11.1% | -2.25% | 16.6% | -19.6% |
| Nc1nnc2nc(CC(=O)c3cccc([N+](=O)[O-])c3)c(CC(=O)c3cccc([N+](=O)[O-])c3)nn12 | 4.5% | 4.2% | 9.35% | 18.2% | 18.6% | 14.8% |
| C[n+]1ccsn1 | -0.7% | 3.05% | -4.7% | 37% | -19.4% | -10.4% |
| Cc1ccc2c(c1)nc(N)n[n+]2[O-] | 2.85% | -14.7% | -3.4% | 3.25% | -8.95% | -39.5% |
| CC(C)(C)SC(=S)SCC(=O)c1cc2ccccc2o1 | 35.7% | 3.5% | 41.4% | 30.1% | 40.8% | 37.9% |
| O=C1CC2(CCCc3sccc32)C(=O)N1 (stereo not drawn) | -11.2% | -1.65% | 1.55% | -21.1% | -5.6% | -14.1% |
| Cc1onc(-c2c(F)cccc2Cl)c1C(=O)Nc1cc2cc([N+](=O)[O-])ccc2oc1=O | 12.3% | -13.7% | 2.3% | 8.15% | 2.8% | 12.5% |

Source: PubChem BioAssay (NCI)
